Results as given in the supplement of paper PMC5662767.

system: Drosophila S2 cl14 SmoIP sensor cells; experiment: normalized SmoIP GFP fluorescence (untreated unstimulated = 0%, untreated Hh-stimulated = 100%); higher = more Smo activation sensor fluorescence; conditions: stimulation: mock conditioned medium (-Hh); compound concentration: 2 uM; 24 h
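Note: flow cytometry read-out as median GFP intensity of gated cells, compounds added 30 min before Hh-conditioned or mock medium, mock-treated cells serving as unstimulated baseline.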

Row | Compound | normalized SmoIP GFP fluorescence
1 | CC(C)C[C@H](NC(=O)[C@@H](NC(=O)c1cccc(-c2ccccc2)n1)[C@@H](C)O)B(O)O | 64.4%
2 | O=C(/C=C/c1ccc(O)c(O)c1)c1ccc(O)cc1O [butein] | 3.58%
3 | CNCc1cc(-c2ccccc2F)n(S(=O)(=O)c2cccnc2)c1 | -15.1%
4 | COc1nc(C)cnc1NS(=O)(=O)c1cccnc1-c1ccc(-c2nnco2)cc1 [Zibotentan(ZD4054)] | -1.13%
